Consider one compound from PubChem BioAssay (NCATS).

For assay [1], the target named is Tumor susceptibility gene 101 protein (Homo sapiens) (UniProt Q99816). Briefly: qHTS Assay for Iinhibitors of HIV-1 Budding by Blocking the Interaction of PTAP/TSG101: Hit Validation (AID 651600; active = well fitted curve in the direction sought with a large enough effect; an effect the other way counts as inactive or inconclusive; also: potency is read from the fitted curve at half-maximal effect; nearly all actives have a fitted effect of over 70% in size). The note with it: PTAP peptide/TSG101 UEV interaction, biochemical assay; series mostly up to 57.5 µM. In a few lines: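 Fluorescence polarization binding assay: Tsg101 binding domain (10 uM) mixed with compounds and FITC-labeled PTAP peptide (50 nM) in HEPES pH 7.5, 0.15 M NaCl, 0.01% Tween 20, EDTA, TCEP; 20 min at r.t.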
Tumor susceptibility gene 101 protein (Homo sapiens), sequence (Q99816 whole entry, looked up, the tested form may be a part): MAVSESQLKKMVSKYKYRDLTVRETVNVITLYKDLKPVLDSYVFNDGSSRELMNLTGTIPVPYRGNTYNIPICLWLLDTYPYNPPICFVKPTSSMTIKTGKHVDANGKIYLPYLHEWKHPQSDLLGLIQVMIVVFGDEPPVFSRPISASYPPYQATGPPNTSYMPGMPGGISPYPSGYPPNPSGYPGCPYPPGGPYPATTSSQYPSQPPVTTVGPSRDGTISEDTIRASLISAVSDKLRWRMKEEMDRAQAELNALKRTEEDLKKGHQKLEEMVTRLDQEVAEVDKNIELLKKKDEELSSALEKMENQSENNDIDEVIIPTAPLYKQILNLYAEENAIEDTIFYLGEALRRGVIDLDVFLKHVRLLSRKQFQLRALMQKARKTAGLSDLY
(In general: qHTS replaces the single test concentration by a dilution series.)

Assay [2] addresses Cytochrome P450 3A4 (Homo sapiens) (UniProt P08684). In words: Cytochrome P450 family 3 subfamily A member 4 (CYP3A4) small molecule antagonists: luciferase qHTS assay (AID 1645841). Also: nearly all actives have a fitted effect of over 45% in size. The note with it: P450-Glo CYP3A4 enzyme assay, luciferin luminescence; series mostly up to 57.4 µM. In short, it runs like this: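 P450-Glo CYP3A4 enzyme with proluciferin substrate preincubated 10 min with compound at room temperature, then NADPH regeneration 1 h. Luciferin detection reagent added for 20 min; luminescence recorded. Ketoconazole positive control.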

Assay [3] has as its target Cytochrome P450 2C9 (Homo sapiens) (UniProt P11712). In words: Cytochrome P450 family 2 subfamily C member 9 (CYP2C9) small molecule antagonists: luciferase biochemical (cell-free) qHTS assay (AID 1645842). Also: nearly all actives have a fitted effect of over 55% in size. To be noted: P450-Glo CYP2C9 enzyme assay, luciferin luminescence; series mostly up to 57.4 µM. In short, it runs like this:
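Luminescence, after 20 min with luciferin detection reagent, reflected CYP2C9 turnover during a 1 h NADPH-driven reaction at 37C. Enzyme-substrate mix contained 0.4% bovine serum albumin and was preincubated with compound 10 min at room temperature.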

Results filed as inconclusive are left out. A call without a number means that no potency is given here. Active and inactive are the calls of the source. Unless noted, calls follow the shape of the dose curve; as a rule, active = well fitted curve in the direction sought with a large enough effect in the repeat runs; inconclusive = weak or mixed curves; inactive = no such curve, though single readings can be large; an effect the other way counts as inactive or inconclusive.

Cytochrome P450 3A4 (Homo sapiens), sequence (P08684 whole entry, looked up): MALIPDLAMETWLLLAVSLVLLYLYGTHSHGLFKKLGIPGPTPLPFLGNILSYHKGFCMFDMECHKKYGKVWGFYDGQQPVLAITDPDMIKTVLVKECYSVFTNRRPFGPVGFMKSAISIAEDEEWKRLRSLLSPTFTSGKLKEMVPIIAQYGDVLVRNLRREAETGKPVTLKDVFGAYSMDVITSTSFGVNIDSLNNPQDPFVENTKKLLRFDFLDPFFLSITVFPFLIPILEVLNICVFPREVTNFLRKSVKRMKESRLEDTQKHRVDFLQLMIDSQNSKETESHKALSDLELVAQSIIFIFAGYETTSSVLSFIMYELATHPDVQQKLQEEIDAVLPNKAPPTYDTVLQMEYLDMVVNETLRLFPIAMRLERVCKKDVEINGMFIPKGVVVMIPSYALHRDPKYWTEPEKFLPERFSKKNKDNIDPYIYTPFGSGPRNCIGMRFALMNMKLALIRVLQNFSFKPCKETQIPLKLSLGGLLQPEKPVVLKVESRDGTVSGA
Cytochrome P450 2C9 (Homo sapiens), sequence (P11712 whole entry, looked up): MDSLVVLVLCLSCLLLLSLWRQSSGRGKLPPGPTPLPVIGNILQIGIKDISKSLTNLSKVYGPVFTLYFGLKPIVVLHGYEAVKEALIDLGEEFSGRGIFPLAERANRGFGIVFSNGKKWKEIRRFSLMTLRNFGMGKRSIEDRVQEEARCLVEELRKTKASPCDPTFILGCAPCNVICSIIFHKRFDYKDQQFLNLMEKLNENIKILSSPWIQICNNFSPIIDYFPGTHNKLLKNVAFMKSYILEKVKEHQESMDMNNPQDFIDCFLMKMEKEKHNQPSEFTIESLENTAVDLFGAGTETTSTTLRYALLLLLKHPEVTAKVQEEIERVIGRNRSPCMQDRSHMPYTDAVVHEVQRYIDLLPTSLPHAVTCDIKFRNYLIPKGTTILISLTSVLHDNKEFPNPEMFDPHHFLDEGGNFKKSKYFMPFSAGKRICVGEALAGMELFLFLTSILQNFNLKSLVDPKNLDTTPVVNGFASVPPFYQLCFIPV

In the case of `CC1=NCCc2c1[nH]c1cc(O)ccc21`, the Potency in assay [1] was 3.26 µM (active). The call in assay [2] was inactive. Besides, the Potency entry in assay [3] is “inactive”.
